# Experimental data: PubChem BioAssay (NCATS)
# Where “and” joins values, the source holds several entries; their conditions need not be identical. Equal values may be shown once. Results filed as inconclusive are left out. Where a call stands in place of a potency, no number is given. A number with no mark means an inactive call. Calls of active or inactive are those of the source. The call rests on the fitted dose curve; in most records, active means well fitted inhibition curve with a large enough effect; inconclusive means small, poorly fitted or top-dose-only effect; inactive means flat fitted curve, though single readings scatter.
# Columns and labels:
# [1] = qHTS profiling for inhibitors of Plasmodium falciparum proliferation (AID 504749); further: nearly all actives have a fitted effect of over 60% in size; conditions: P. falciparum in erythrocytes, SYBR Green DNA, 72 h
# Procedure, shortened: (§1)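 Parasite proliferation within erythrocytes, 72 h exposure. Endpoint: SYBR Green I fluorescence after overnight lysis at room temperature. Controls: 0.29 uM artemisinin, DMSO.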
# 3D7 = test: as above; conditions: P. falciparum in erythrocytes, SYBR Green DNA, 72 h; series mostly up to 28.7 µM
# Procedure, shortened: as §1
# 7G8 = test: as above; conditions: P. falciparum in erythrocytes, SYBR Green DNA, 72 h; series mostly up to 28.7 µM
# Procedure, shortened: as §1
# AA1029 = test: as above; conditions: P. falciparum in erythrocytes, SYBR Green DNA, 72 h; series mostly up to 28.7 µM
# Procedure, shortened: as §1
# AS120 = test: as above; conditions: P. falciparum in erythrocytes, SYBR Green DNA, 72 h; series mostly up to 28.7 µM
# Procedure, shortened: as §1
# ATS189 = test: as above; conditions: P. falciparum in erythrocytes, SYBR Green DNA, 72 h; series mostly up to 28.7 µM
# Procedure, shortened: as §1
# ATS95 = test: as above; conditions: P. falciparum in erythrocytes, SYBR Green DNA, 72 h; series mostly up to 28.7 µM
# Procedure, shortened: as §1
# C2A = test: as above; conditions: P. falciparum in erythrocytes, SYBR Green DNA, 72 h; series mostly up to 28.7 µM
# Procedure, shortened: as §1
# CP185 = test: as above; conditions: P. falciparum in erythrocytes, SYBR Green DNA, 72 h; series mostly up to 28.7 µM
# Procedure, shortened: as §1
# CP191 = test: as above; conditions: P. falciparum in erythrocytes, SYBR Green DNA, 72 h; series mostly up to 28.7 µM
# Procedure, shortened: as §1
# CP192 = test: as above; conditions: P. falciparum in erythrocytes, SYBR Green DNA, 72 h; series mostly up to 28.7 µM
# Procedure, shortened: as §1
# CP194 = test: as above; conditions: P. falciparum in erythrocytes, SYBR Green DNA, 72 h; series mostly up to 28.7 µM
# Procedure, shortened: as §1
# CP201 = test: as above; conditions: P. falciparum in erythrocytes, SYBR Green DNA, 72 h; series mostly up to 28.7 µM
# Procedure, shortened: as §1
# CP211 = test: as above; conditions: P. falciparum in erythrocytes, SYBR Green DNA, 72 h; series mostly up to 28.7 µM
# Procedure, shortened: as §1
# CP215 = test: as above; conditions: P. falciparum in erythrocytes, SYBR Green DNA, 72 h; series mostly up to 28.7 µM
# Procedure, shortened: as §1
# CP217 = test: as above; conditions: P. falciparum in erythrocytes, SYBR Green DNA, 72 h; series mostly up to 28.7 µM
# Procedure, shortened: as §1
# CP237 = test: as above; conditions: P. falciparum in erythrocytes, SYBR Green DNA, 72 h; series mostly up to 28.7 µM
# Procedure, shortened: as §1
# CP238 = test: as above; conditions: P. falciparum in erythrocytes, SYBR Green DNA, 72 h; series mostly up to 28.7 µM
# Procedure, shortened: as §1
# CP203 = test: as above; conditions: P. falciparum in erythrocytes, SYBR Green DNA, 72 h; series mostly up to 28.7 µM
# Procedure, shortened: as §1
# [2] = at 28.7 µM (top of the series), parasite line A
# [3] = at 28.7 µM (top of the series), parasite line B
# [4] = at 12.8 µM (top of the series), parasite line A
# [5] = at 12.8 µM (top of the series), parasite line B
# Potency means the concentration at half of the fitted maximal effect.
smiles,measurement,setting,value
CCCCCCOc1ccccc1C(N)=O,"activity, negative = inhibition",[1]; [2],-23.7%
same,"activity, negative = inhibition",[1]; [3],1.07%
same,Potency,3D7,inactive
same,Potency,7G8,inactive
same,Potency,AA1029,inactive
same,Potency,AS120,inactive
same,Potency,ATS189,inactive
same,Potency,ATS95,inactive
same,Potency,C2A,inactive
same,Potency,CP185,inactive
same,Potency,CP191,inactive
same,Potency,CP192,inactive
same,Potency,CP194,inactive
same,Potency,CP201,inactive
same,Potency,CP211,inactive
same,Potency,CP215,inactive
same,Potency,CP217,inactive
same,Potency,CP237,inactive
same,Potency,CP238,inactive
CN1CCN(c2cc3c(nn2)Oc2ccccc2N3C)CC1,"activity, negative = inhibition",[1]; [2],11.3%
same,"activity, negative = inhibition",[1]; [3],1.64%
same,Potency,3D7,inactive
same,Potency,7G8,inactive
same,Potency,AA1029,inactive
same,Potency,AS120,inactive
same,Potency,ATS189,inactive
same,Potency,ATS95,inactive
same,Potency,C2A,inactive
same,Potency,CP185,inactive
same,Potency,CP191,inactive
same,Potency,CP192,inactive
same,Potency,CP194,inactive
same,Potency,CP201,inactive
same,Potency,CP211,inactive
same,Potency,CP215,inactive
same,Potency,CP217,inactive
same,Potency,CP237,inactive
same,Potency,CP238,inactive
COc1cc2c3cc1Oc1cc(ccc1O)C[C@@H]1c4c(cc(OC)c(O)c4Oc4ccc(cc4)C[C@@H]3N(C)CC2)CC[N+]1(C)C,"activity, negative = inhibition",[1]; [2],5.03%
same,"activity, negative = inhibition",[1]; [3],8.98%
same,Potency,3D7,inactive
same,Potency,7G8,inactive
same,Potency,AA1029,inactive
same,Potency,AS120,inactive
same,Potency,ATS189,inactive
same,Potency,ATS95,inactive
same,Potency,C2A,inactive
same,Potency,CP185,inactive
same,Potency,CP191,inactive
same,Potency,CP192,inactive
same,Potency,CP194,inactive
same,Potency,CP201,inactive
same,Potency,CP211,inactive
same,Potency,CP215,inactive
same,Potency,CP217,inactive
same,Potency,CP237,inactive
same,Potency,CP238,inactive
C=CCN1C(=O)C(CC(C)C)NC1=S (stereo unspecified),"activity, negative = inhibition",[1]; [2],-18.4% and 2.94%
same,"activity, negative = inhibition",[1]; [3],-2.47% and 3.7%
same,Potency,3D7,inactive
same,Potency,7G8,inactive
same,Potency,AA1029,inactive
same,Potency,AS120,inactive
same,Potency,ATS189,inactive
same,Potency,ATS95,inactive
same,Potency,C2A,inactive
same,Potency,CP185,inactive
same,Potency,CP191,inactive
same,Potency,CP192,inactive
same,Potency,CP194,inactive
same,Potency,CP201,inactive
same,Potency,CP211,inactive
same,Potency,CP215,inactive
same,Potency,CP217,inactive
same,Potency,CP237,inactive
same,Potency,CP238,inactive
O=C(Nc1ccc(C(=O)O)c(O)c1)c1ccccc1,"activity, negative = inhibition",[1]; [2],-20.7%
same,"activity, negative = inhibition",[1]; [3],-1.01%
same,Potency,3D7,inactive
same,Potency,7G8,inactive
same,Potency,AA1029,inactive
same,Potency,AS120,inactive
same,Potency,ATS189,inactive
same,Potency,ATS95,inactive
same,Potency,C2A,inactive
same,Potency,CP185,inactive
same,Potency,CP191,inactive
same,Potency,CP192,inactive
same,Potency,CP194,inactive
same,Potency,CP201,inactive
same,Potency,CP211,inactive
same,Potency,CP215,inactive
same,Potency,CP217,inactive
same,Potency,CP237,inactive
same,Potency,CP238,inactive
COc1ccc(-c2cc(=S)ss2)cc1,"activity, negative = inhibition",[1]; [2],-10.3%
same,"activity, negative = inhibition",[1]; [3],-12.9%
same,Potency,3D7,inactive
same,Potency,7G8,12.6 µM (active)
same,Potency,AA1029,inactive
same,Potency,AS120,inactive
same,Potency,ATS189,inactive
same,Potency,ATS95,inactive
same,Potency,C2A,inactive
same,Potency,CP185,inactive
same,Potency,CP191,inactive
same,Potency,CP192,inactive
same,Potency,CP194,inactive
same,Potency,CP201,inactive
same,Potency,CP211,inactive
same,Potency,CP215,inactive
same,Potency,CP217,inactive
same,Potency,CP237,inactive
same,Potency,CP238,inactive
Cc1ccc(C(=O)c2ccc(CC(=O)O)n2C)cc1,"activity, negative = inhibition",[1]; [4],-5.58%
same,"activity, negative = inhibition",[1]; [5],10.6%
same,Potency,3D7,inactive
same,Potency,7G8,inactive
same,Potency,AA1029,inactive
same,Potency,AS120,inactive
same,Potency,ATS189,inactive
same,Potency,ATS95,inactive
same,Potency,C2A,inactive
same,Potency,CP185,inactive
same,Potency,CP191,inactive
same,Potency,CP192,inactive
same,Potency,CP194,inactive
same,Potency,CP201,inactive
same,Potency,CP211,inactive
same,Potency,CP215,inactive
same,Potency,CP217,inactive
same,Potency,CP237,inactive
same,Potency,CP238,inactive
CCCCCCCCCCCC(=O)[O][Sn]([CH2]CCC)([CH2]CCC)[O]C(=O)CCCCCCCCCCC,"activity, negative = inhibition",[1]; [2],-9.86%
same,"activity, negative = inhibition",[1]; [3],-5.91%
same,Potency,3D7,inactive
same,Potency,7G8,inactive
same,Potency,AA1029,inactive
same,Potency,AS120,inactive
same,Potency,ATS189,inactive
same,Potency,ATS95,inactive
same,Potency,C2A,inactive
same,Potency,CP185,inactive
same,Potency,CP191,inactive
same,Potency,CP192,inactive
same,Potency,CP194,inactive
same,Potency,CP201,inactive
same,Potency,CP211,inactive
same,Potency,CP215,inactive
same,Potency,CP217,inactive
same,Potency,CP237,10 µM (active)
same,Potency,CP238,inactive
Cc1c(Nc2ncccc2C(=O)O)cccc1C(F)(F)F,"activity, negative = inhibition",[1]; [4],7.85%
same,"activity, negative = inhibition",[1]; [5],-2.62%
same,Potency,3D7,inactive
same,Potency,7G8,inactive
same,Potency,AA1029,inactive
same,Potency,AS120,inactive
same,Potency,ATS189,inactive
same,Potency,ATS95,inactive
same,Potency,C2A,inactive
same,Potency,CP185,inactive
same,Potency,CP191,inactive
same,Potency,CP192,inactive
same,Potency,CP194,inactive
same,Potency,CP201,inactive
same,Potency,CP203,inactive
same,Potency,CP211,inactive
same,Potency,CP215,inactive
same,Potency,CP217,inactive
same,Potency,CP237,inactive
same,Potency,CP238,inactive
O=C(O)COc1ccc(C(=O)c2cccs2)c(Cl)c1Cl,"activity, negative = inhibition",[1]; [2],17.6% and 6.75%
same,"activity, negative = inhibition",[1]; [3],6.94% and 2.12%
same,Potency,3D7,inactive
same,Potency,7G8,inactive
same,Potency,AA1029,inactive
same,Potency,AS120,inactive
same,Potency,ATS189,inactive
same,Potency,ATS95,inactive
same,Potency,C2A,inactive
same,Potency,CP185,inactive
same,Potency,CP191,inactive
same,Potency,CP192,inactive
same,Potency,CP194,inactive
same,Potency,CP201,inactive
same,Potency,CP203,inactive
same,Potency,CP211,inactive
same,Potency,CP215,inactive
same,Potency,CP217,inactive
same,Potency,CP237,inactive
same,Potency,CP238,inactive
C=CCCCCCCCCC(=O)O,"activity, negative = inhibition",[1]; [2],5.45%
same,"activity, negative = inhibition",[1]; [3],15%
same,Potency,3D7,inactive
same,Potency,7G8,inactive
same,Potency,AA1029,inactive
same,Potency,AS120,inactive
same,Potency,ATS189,inactive
same,Potency,ATS95,inactive
same,Potency,C2A,inactive
same,Potency,CP185,inactive
same,Potency,CP191,inactive
same,Potency,CP192,inactive
same,Potency,CP194,inactive
same,Potency,CP201,inactive
same,Potency,CP211,inactive
same,Potency,CP215,inactive
same,Potency,CP217,inactive
same,Potency,CP237,inactive
same,Potency,CP238,inactive
CC1(C)C[C@@H]1C(=O)N/C(=C\CCCCSC[C@H](N)C(=O)O)C(=O)O,"activity, negative = inhibition",[1]; [2],10.1%
same,"activity, negative = inhibition",[1]; [3],-12.7%
same,Potency,3D7,inactive
same,Potency,7G8,inactive
same,Potency,AA1029,inactive
same,Potency,AS120,inactive
same,Potency,ATS189,inactive
same,Potency,ATS95,inactive
same,Potency,C2A,inactive
same,Potency,CP185,inactive
same,Potency,CP191,inactive
same,Potency,CP192,inactive
same,Potency,CP194,inactive
same,Potency,CP201,inactive
same,Potency,CP203,inactive
same,Potency,CP211,inactive
same,Potency,CP215,inactive
same,Potency,CP217,inactive
same,Potency,CP237,inactive
same,Potency,CP238,inactive
